For test [1], the system named is Zika virus NS2B-NS3 protease (unlinked complex). Put plainly: Primary screen GU Rhodamine qHTS for Zika virus inhibitors: Unlinked NS2B-NS3 protease assay (AID 1347159). Note: % is set by controls: 0 for no effect and ±100 for the full control effect; nearly all actives have a fitted effect of over 60% in size. The procedure, abridged: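 Compounds, tested up to 114 microM, were incubated for 15 minutes with 25 nM unlinked NS2B-NS3 protease at pH 8.0. Cleavage of 1.5 microM Rhodamine110 substrate was then followed by fluorescence for 15 minutes.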
In general terms: In qHTS, concentration-response curves come from the screen itself.

Test [2] addresses Cytochrome P450 2C9 (Homo sapiens) (UniProt P11712). Put plainly: Cytochrome P450 family 2 subfamily C member 9 (CYP2C9) small molecule antagonists: luciferase biochemical (cell-free) qHTS assay (AID 1645842; active = well fitted curve in the direction sought with a large enough effect in the repeat runs; an effect the other way counts as inactive or inconclusive; note: nearly all actives have a fitted effect of over 55% in size; note: potency is the fitted concentration of half-maximal effect; for activity change, negative = inhibition: % is set by controls: 0 for no effect and ±100 for the full control effect). In outline: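 Luminescence, after 20 min with luciferin detection reagent, reflected CYP2C9 turnover during a 1 h NADPH-driven reaction at 37C. Enzyme-substrate mix contained 0.4% bovine serum albumin and was preincubated with compound 10 min at room temperature.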

The subject of another test is HACAT. Put plainly: qHTS assay to identify novel small-molecules to repurpose for Merkel cell carcinoma treatment (AID 1296009). Note: nearly all actives have a fitted effect of over 60% in size. The note with it: MCC and control cell lines, CellTiter-Glo viability, 72 h; at 44.8 µM (top of the series) unless noted. The procedure, abridged: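 Cells were incubated with compound for 72 hr at 37 degree celsius before CellTiter-Glo addition. Luminescence was normalized with no-cell wells as full cytotoxicity and DMSO as baseline.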

A further test deals with PA-1. Description: Primary qHTS to identify gynecologic anti-cancer compounds using libraries of approved drugs and bioactive compounds (AID 1345084). Note: nearly all actives have a fitted effect of over 55% in size. Note: potency is the fitted concentration of half-maximal effect. The note with it: Gynecologic cancer cell panel viability, ATPlite luminescence, 48 h; series mostly up to 57.5 µM. The procedure, abridged:
(§1)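 Cell viability after 48 h drug treatment, ATPlite luminescence readout; five doses.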

For the next test, the system named is SKOV3. The test is described as above. The note with it: Gynecologic cancer cell panel viability, ATPlite luminescence, 48 h; series mostly up to 57.5 µM. In outline:
as §1

Test [3] can be described thus: P-glycoprotein substrates identified in KB-8-5-11 adenocarcinoma cell line, qHTS therapeutic library screen (AID 1346987). Note: nearly all actives have a fitted effect of over 65% in size. Note: potency is the fitted concentration of half-maximal effect. The procedure, abridged:
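P-gp-mediated resistance screen: KB-8-5-11 cells treated 72 h with compounds in dose-response. CellTiter-Glo viability.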

Test [4] can be described thus: qHTS to identify inhibitors of the type 1 interferon - major histocompatibility complex class I in skeletal muscle: primary screen against the NCATS Mechanism Interrogation Plate v5.0 (MIPE) Libary (AID 1347411).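 Note: plate controls were vehicle for no effect and reference inhibitor for full effect; nearly all actives have a fitted effect of over 65% in size.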 The procedure, abridged:
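Cells were genome-edited human myoblasts carrying a HiBit tag on endogenous HLA-B. They were treated with IFN-beta (4.0 ng/ml) and titrated compounds (top 46 uM) for 24 hrs before lytic HiBiT detection.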

The target of test [5] is Cytochrome P450 2D6 (Homo sapiens) (UniProt P10635). Description: Cytochrome P450 family 2 subfamily D member 6 (CYP2D6) small molecule antagonists: luciferase biochemical (cell-free) qHTS assay (AID 1645840; active = well fitted curve in the direction sought with a large enough effect in the repeat runs; an effect the other way counts as inactive or inconclusive; note: potency is the fitted concentration of half-maximal effect; nearly all actives have a fitted effect of over 55% in size). The procedure, abridged:
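P450-Glo luminescent screen: recombinant CYP2D6 enzyme–proluciferin substrate mix preincubated with compound 10 min at room temperature, then NADPH regeneration added for 1 h at room temperature. Detection reagent added for 20 min; luciferin light read as relative luminescence units.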

Test [6] has as its target Catechol O-methyltransferase (Homo sapiens) (UniProt P21964). Put plainly: Confirmatory Screen for Target Class Profiling of Small Molecule Inhibitors of Methyltransferases (AID 1745852). For activity change, negative = inhibition: % is set by controls: 0 for no effect and ±100 for the full control effect. The note with it: MTase-Glo luminescence, SAH detection, recombinant enzyme; measured here: COMT max response; stronger effect = lower value.
For test [7], the target named is Guanidinoacetate N-methyltransferase (Homo sapiens) (UniProt Q14353). Described as above. To be noted: activity change, negative = inhibition: at 57.3 µM (top of the series) unless noted.
For test [8], the target named is Nicotinamide N-methyltransferase (Homo sapiens) (UniProt P40261). Described as above. To be noted: MTase-Glo luminescence, SAH detection, recombinant enzyme; measured here: NNMT max response; stronger effect = lower value.
The target of test [9] is Phenylethanolamine N-methyltransferase (Homo sapiens) (UniProt P11086). The description is as above. To be noted: MTase-Glo luminescence, SAH detection, recombinant enzyme; measured here: PNMT max response; stronger effect = lower value.
In a further test the test system is CRL-7250. Description: Cytotoxic Profiling of Annotated Libraries Using Quantitative High-Throughput Screening (AID 1296008). For max response: % is set by controls: 0 for no effect and ±100 for the full control effect. Note: nearly all actives have a fitted effect of over 60% in size. Note: potency is the fitted concentration of half-maximal effect. To be noted: Five cell lines viability, CellTiter-Glo ATP luminescence, 48-72 h; max response: stronger effect = lower value. In outline:
(§2)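 Cells exposed to compounds for 48 or 72 hr at 37 degrees Celsius. Viability read as ATP-coupled luminescence with CellTiter-Glo after 10 min at room temperature.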
In general terms: Cellular ATP, detected with luciferase, serves as a proxy for viable cell number.

A short description of test [10]: Primary fluorescence-based thiol-reactive (MSTI) qHTS assay for identification of artifact compounds. (AID 1845221). Note: nearly all actives have a fitted effect of over 65% in size. Note: potency is the fitted concentration of half-maximal effect. In outline:
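Probe: MSTI 4 uM, PBS pH 7.4, 2% DMSO. Incubation 1 h, RT, light-protected. Readout fluorescence 525/598 nm.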

A further test relates to NIH3T3. Description: Cytotoxic Profiling of Annotated Libraries Using Quantitative High-Throughput Screening (AID 1296008). For max response: % is set by controls: 0 for no effect and ±100 for the full control effect. Note: nearly all actives have a fitted effect of over 60% in size. Note: potency is the fitted concentration of half-maximal effect. To be noted: Five cell lines viability, CellTiter-Glo ATP luminescence, 48-72 h; max response: stronger effect = lower value. In outline:
as §2

Test [11] is described as follows: Confirmatory screen GU Rhodamine qHTS for Zika virus inhibitors qHTS (AID 1347157). Note: potency is the fitted concentration of half-maximal effect; nearly all actives have a fitted effect of over 70% in size. The procedure, abridged: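 Noncovalent NS2B hydrophilic domain/NS3 protease complex (25 nM final) in 10 mM Tris-HCl pH 8.0, 0.01% Tween 20, preincubated 15 min with compounds (up to 114 microM), then 1.5 microM Rhodamine110 substrate. Fluorescence change over 15 min fitted to 4-parameter Hill.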

The test system of another test is CAOV3. Description: Primary qHTS to identify gynecologic anti-cancer compounds using libraries of approved drugs and bioactive compounds (AID 1345084). Note: nearly all actives have a fitted effect of over 55% in size. Note: potency is the fitted concentration of half-maximal effect. To be noted: Gynecologic cancer cell panel viability, ATPlite luminescence, 48 h; series mostly up to 57.5 µM. The procedure, abridged: as §1

Each structure is given as a SMILES string. Inconclusive results are not listed. Active and inactive are the calls of the source. Unless noted, calls come from the whole dose curve; as a rule, active = well fitted curve in the direction sought with a large enough effect; inconclusive = small, poorly fitted or top-dose-only effect, or another doubt; inactive = no such curve, though single readings can be large; an effect the other way counts as inactive or inconclusive.

Sequence of Cytochrome P450 2C9 (Homo sapiens) (P11712 whole entry, looked up): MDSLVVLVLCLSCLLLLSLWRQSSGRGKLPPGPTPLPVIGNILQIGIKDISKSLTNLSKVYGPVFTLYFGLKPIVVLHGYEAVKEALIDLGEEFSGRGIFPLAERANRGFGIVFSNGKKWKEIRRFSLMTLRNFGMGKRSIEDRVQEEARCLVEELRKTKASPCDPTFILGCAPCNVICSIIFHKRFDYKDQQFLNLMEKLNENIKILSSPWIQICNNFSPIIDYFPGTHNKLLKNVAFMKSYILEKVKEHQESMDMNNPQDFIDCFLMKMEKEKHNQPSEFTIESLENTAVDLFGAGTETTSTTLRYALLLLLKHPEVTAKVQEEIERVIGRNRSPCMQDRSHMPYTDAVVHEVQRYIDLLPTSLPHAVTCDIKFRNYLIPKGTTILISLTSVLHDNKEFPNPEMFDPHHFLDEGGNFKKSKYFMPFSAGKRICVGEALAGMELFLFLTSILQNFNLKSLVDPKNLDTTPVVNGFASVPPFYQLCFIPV
Sequence of Cytochrome P450 2D6 (Homo sapiens) (P10635 whole entry, looked up): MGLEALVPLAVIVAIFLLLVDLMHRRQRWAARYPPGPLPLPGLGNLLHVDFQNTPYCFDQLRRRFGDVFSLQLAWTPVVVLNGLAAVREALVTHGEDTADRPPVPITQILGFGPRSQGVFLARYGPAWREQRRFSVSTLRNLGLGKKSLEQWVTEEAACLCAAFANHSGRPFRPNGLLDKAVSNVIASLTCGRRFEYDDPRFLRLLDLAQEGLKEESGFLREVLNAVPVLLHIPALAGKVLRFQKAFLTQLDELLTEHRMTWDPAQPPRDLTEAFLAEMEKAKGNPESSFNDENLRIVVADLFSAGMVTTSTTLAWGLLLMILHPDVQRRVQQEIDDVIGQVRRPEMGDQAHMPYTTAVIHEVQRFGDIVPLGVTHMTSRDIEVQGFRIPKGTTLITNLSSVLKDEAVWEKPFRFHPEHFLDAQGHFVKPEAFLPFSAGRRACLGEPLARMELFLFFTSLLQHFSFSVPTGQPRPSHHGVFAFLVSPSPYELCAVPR
Sequence of Catechol O-methyltransferase (Homo sapiens) (P21964 whole entry, looked up): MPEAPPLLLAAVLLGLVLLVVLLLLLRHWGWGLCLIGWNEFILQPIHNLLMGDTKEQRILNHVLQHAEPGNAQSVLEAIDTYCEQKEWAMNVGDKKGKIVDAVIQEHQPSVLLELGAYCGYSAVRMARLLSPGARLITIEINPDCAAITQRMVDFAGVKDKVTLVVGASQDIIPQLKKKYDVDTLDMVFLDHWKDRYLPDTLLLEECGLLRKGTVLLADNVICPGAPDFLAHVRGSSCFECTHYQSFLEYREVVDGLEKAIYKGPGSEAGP
Sequence of Phenylethanolamine N-methyltransferase (Homo sapiens) (P11086 whole entry, looked up): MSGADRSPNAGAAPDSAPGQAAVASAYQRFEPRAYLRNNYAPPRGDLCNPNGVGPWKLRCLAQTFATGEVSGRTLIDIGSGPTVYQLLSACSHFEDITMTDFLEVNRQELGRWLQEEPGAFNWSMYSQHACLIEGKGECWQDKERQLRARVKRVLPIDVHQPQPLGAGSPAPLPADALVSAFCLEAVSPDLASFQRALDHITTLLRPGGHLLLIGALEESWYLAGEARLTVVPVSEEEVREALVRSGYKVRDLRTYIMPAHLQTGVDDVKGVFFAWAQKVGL
Sequence of Nicotinamide N-methyltransferase (Homo sapiens) (P40261 whole entry, looked up): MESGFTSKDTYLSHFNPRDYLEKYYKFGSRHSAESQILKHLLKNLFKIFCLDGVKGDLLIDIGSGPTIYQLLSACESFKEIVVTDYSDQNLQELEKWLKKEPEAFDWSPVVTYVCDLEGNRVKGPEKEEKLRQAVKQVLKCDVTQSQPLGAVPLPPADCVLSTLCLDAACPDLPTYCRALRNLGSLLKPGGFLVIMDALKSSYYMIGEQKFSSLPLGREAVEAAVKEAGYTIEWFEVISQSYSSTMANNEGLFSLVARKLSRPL

Regarding `CCC(C)n1cc(C)c2c(C(=O)NCc3c(C)cc(C)[nH]c3=O)cc(-c3ccc(N4CCNCC4)nc3)cc21` (stereo not drawn), the Potency result (in [1]; in the test on PA-1; in the test on SKOV3) was “inactive” in each case. Moreover, the Potency in test [2] was 2.13 µM (active). Further, the outcome in the test with HACAT is “inactive”.

With `Nc1ncnc2c1ncn2[C@@H]1O[C@H](CO)C[C@H]1O`, the Potency in [3] is 0.001 µM (active). In addition, the Potency entry in test [4] was “inactive”.

Turning to `COc1ccc(C(=O)N(CCC(C)C)Cc2nc(C)c(C)n2Cc2ccccc2C)c(OC)c1`, the Potency in test [5] is 0.952 µM (active); in [2] it was 21.3 µM (active). For the same compound, the activity in [6] was -8.43%; in [8], -68.8%; in [9] it was -7.99%. The activity change, negative = inhibition in test [7] was -6.57%. In addition, the max response in the test on CRL-7250 is -0.877% (inactive). The Potency entry in the test on PA-1 and in the test with SKOV3 was “inactive” each time.

In the case of `OCC(Cc1ccccc1)Nc1nc(Oc2ccc3c(c2)CCC3)nc2c1ncn2Cc1ccc(-c2ccccc2)cc1` (stereo not drawn), the Potency result in the test with SKOV3 was “inactive”.

With `COc1cc(O)c(C(=O)CCc2ccc(O)cc2)c(O[C@@H]2O[C@H](CO)[C@@H](O)[C@H](O)[C@H]2O)c1`, the Potency result in [3] and in test [1] was “inactive” each time. The activity in test [6] is -69.8%; in test [8], 0.372%; in test [9], 0.533%. In addition, the activity change, negative = inhibition in test [7] is -2.33% [at 29.8 µM]. Besides, the Potency in [10] was 9.22 µM (active). In the test with HACAT, the outcome was “inactive [at 17.4 µM]”.

As to `CCN1CCN(Cc2ccc(-c3cc4c(NC(C)c5ccccc5)ncnc4[nH]3)cc2)CC1` (stereo not drawn), the Potency entry in [1], in test [2] and in test [10] was “inactive” each time. Further, the Potency in test [5] was 12 µM (active); with NIH3T3 it was 8.2 µM (active); in the test on SKOV3, 3.55 µM (active).

For the compound `CC1CCC2C(=CCC(O)C2(C)C)C1(C)Cc1c(O)cc(CO)c(C=O)c1O` (stereo not drawn), in [11], the Potency was 24.3 µM (active). The outcome in the test on HACAT was “inactive”. Moreover, the Potency result in the test on CAOV3, in the test on PA-1 and in the test on SKOV3 was “inactive” each time.

Consider `Cn1c(NC[C@@H](N)Cc2ccccc2)nc(-c2ccncc2)c(-c2ccc3ccccc3c2)c1=O`, for which the Potency entry (in test [1]; with PA-1; in the test on SKOV3) was “inactive” each time. For the same compound, the Potency in test [5] was 19 µM (active). The max response in the test on CRL-7250 was -1.38% (inactive).

With `CCN(CCCOc1ccc2c(Nc3cc(CC(=O)Nc4cccc(F)c4)[nH]n3)ncnc2c1)CCOP(=O)(O)O`, the Potency entry in test [4] and in test [10] was “inactive” throughout. Further, the Potency in the test with SKOV3 is 15.8 µM (active).

Regarding `Cc1ccc(C2(COC(=O)C(C)C)CO2)c(OC(=O)C(C)C)c1` (stereo not drawn), the Potency result (in test [1]; in the test on CAOV3; with PA-1; with SKOV3) was “inactive” throughout. Moreover, the outcome in the test on HACAT is “inactive”.

`COc1cc([C@@H](CC(=O)O)c2ccc(C)c(CN3C[C@@H](C)Oc4ccccc4S3(=O)=O)c2)cc2nnn(C)c12`: the Potency result in test [4] was “inactive”. Besides, the max response in the test on NIH3T3 was 3.5% (inactive).

Turning to `C=C(C)C(=O)OC1[C@@H]2C(=C)C(=O)O[C@@H]2C[C@@H](C)[C@@H]2C=CC(=O)[C@@]12C` (stereo partly drawn), the outcome in the test on HACAT is “inactive”. Moreover, the Potency entry in the test with SKOV3 was “inactive”.

These data come from PubChem BioAssay (NCATS).
